Source: the antibiotic and cytotoxicity screens of Wong et al. (2023)
Among all 39,000 compounds or so, about 3,300 (8.5%) were called active. For the sample, actives were picked, then their nearest neighbours and some compounds at random.

Test system: HepG2
Assay: cytotoxicity call (relative viability < 0.9)
Settings: 10 µM

| SMILES | cytotoxicity call |
| --- | --- |
| C[C@H]1CN([C@@H](C)CO)C(=O)Cc2cc(NC(=O)Cc3cn(C)c4ccccc34)ccc2O[C@@H]1CN(C)C(=O)Nc1ccc(C(F)(F)F)cc1 | inactive |
| C[C@H](CO)N1C[C@H](C)[C@H](CN(C)Cc2ccc(Cl)c(Cl)c2)OCCCC[C@H](C)Oc2ccc(NC(=O)Nc3ccccc3)cc2C1=O | inactive |
| CO[C@H](CN(C)C(=O)Nc1ccc(C(F)(F)F)cc1)[C@H](C)CN(Cc1ccccc1Cl)[C@@H](C)CO | inactive |
| CCCN(CCC)C(=O)C(CCC(=O)O)NC(=O)c1ccccc1 (stereo not drawn) | inactive |
| CN1C2CCC1CC(OC(c1ccccc1)c1ccccc1)C2.CS(=O)(=O)O (stereo not drawn) | active |
| Cc1noc(C)c1NC(=O)N(C)C[C@@H]1Oc2ccc(NS(=O)(=O)c3c(C)noc3C)cc2C(=O)N([C@H](C)CO)C[C@@H]1C | inactive |
| Cn1ccnc1C(=O)N[C@@H]1CN(C(N)=O)[C@H]2CCCO[C@@H]12 | inactive |
| C=CCN(CC=C)S(=O)(=O)c1nnc[nH]1 | inactive |
| C[C@@H]1CN([C@@H](C)CO)C(=O)c2cc(NC(=O)Nc3ccc(F)cc3)ccc2O[C@@H](C)CCCCO[C@H]1CN(C)Cc1ccc(C(=O)O)cc1 | inactive |
| COc1ccc(NC(=O)Nc2ccc3c(c2)C(=O)N([C@H](C)CO)C[C@H](C)[C@H](CN(C)C(=O)Nc2ccc(C(F)(F)F)cc2)O3)cc1 | inactive |
| C[C@@H]1CN([C@H](C)CO)C(=O)c2cc(NC(=O)Nc3ccc(F)cc3)ccc2O[C@@H](C)CCCCO[C@@H]1CN(C)C(=O)C1CCCCC1 | inactive |
| C[C@H]1CN([C@@H](C)CO)C(=O)Cc2cc(NC(=O)Nc3ccc(C(F)(F)F)cc3)ccc2O[C@H]1CN(C)Cc1ccc(Cl)c(Cl)c1 | active |
| CO[C@@H]1CN(C)C(=O)c2cc(NC(=O)C3CC3)ccc2OC[C@H](C)N(C(=O)C2CCOCC2)C[C@@H]1C | inactive |
| Cc1ccc(S[C@]2(C(=O)NCCCN(C)C)CC(=O)N(Cc3cc(C(F)(F)F)cc(C(F)(F)F)c3)[C@@H]2c2ccc(CO)cc2)cc1 | inactive |
| CCN(CC)CCOCCOC(=O)C1(c2ccccc2)CCCC1.O=C(O)CC(O)(CC(=O)O)C(=O)O | active |
| COc1ccc(S(=O)(=O)N(C)C[C@@H]2OCCCC[C@@H](C)Oc3ccc(NC(=O)CCCCCC(=O)Nc4ccccc4N)cc3C(=O)N([C@H](C)CO)C[C@@H]2C)cc1 | inactive |
| O=C(N/N=C/[C@H](O)[C@@H](O)[C@H](O)CO)c1ccccc1O | inactive |
| COC(=O)CCc1ccc(OC)cc1O | inactive |
| NS(=O)(=O)c1ccc(C(=O)O)cc1 [listing 2 of 2 here] | inactive |
| C[C@@H]1CN([C@@H](C)CO)C(=O)c2cc(NC(=O)Nc3ccc4c(c3)OCO4)ccc2O[C@@H](C)CCCCO[C@H]1CN(C)C(=O)Nc1ccc(C(F)(F)F)cc1 | inactive |
| COc1cccc(C#Cc2ccc3c(c2)O[C@@H](CN(C)C(C)=O)[C@H](C)CN([C@@H](C)CO)S3(=O)=O)c1 | inactive |
| C[C@@H]1CCCCO[C@@H](CN(C)C(=O)Nc2ccccc2)[C@H](C)CN([C@@H](C)CO)C(=O)c2cc(NS(=O)(=O)c3ccccc3)ccc2O1 | inactive |
| O=C(C[C@H]1C[C@H]2c3cc(NC(=O)c4ccc5c(c4)OCO5)ccc3O[C@H]2[C@@H](CO)O1)NCCc1ccccc1 | inactive |
| C[C@H]1CN([C@@H](C)CO)C(=O)Cc2cc(NS(C)(=O)=O)ccc2O[C@@H]1CN(C)S(=O)(=O)c1cccs1 | inactive |
| Clc1ccc2c(c1)CCc1cccnc1C2=C1CCNCC1 | active |
| C[C@@H]1CN([C@@H](C)CO)C(=O)Cc2cc(NC(=O)Cn3cnnn3)ccc2O[C@@H]1CN(C)S(=O)(=O)c1ccc(F)cc1 | inactive |

| SMILES | cytotoxicity call |
| --- | --- |
| C[C@H](CO)N1C[C@H](C)[C@H](CN(C)C(=O)Nc2ccccc2)OCCCC[C@H](C)Oc2ccc(NC(=O)Nc3ccc4c(c3)OCO4)cc2C1=O | inactive |
| O=C1CN(S(=O)(=O)Cc2ccccc2)C[C@H]2[C@H](c3ccc(C#Cc4ccc(F)cc4)cc3)[C@@H](CO)N12 | inactive |
| O=C(CCCCCCC(=O)Nc1ccc([C@H]2O[C@@H](CSc3nc(-c4ccccc4)c(-c4ccccc4)o3)C[C@H](c3ccc([N+](=O)[O-])cc3)O2)cc1)NO | active |
| Cc1ccc(S(=O)(=O)Nc2ccc3c(c2)C(=O)N([C@H](C)CO)C[C@H](C)[C@@H](CN(C)C(=O)c2ccccc2)OCCCC[C@@H](C)O3)cc1 | inactive |
| C[C@@H]1CCCCO[C@@H](CN(C)Cc2ccccc2)[C@H](C)CN([C@@H](C)CO)C(=O)c2cc(NC(=O)Nc3ccccc3)ccc2O1 | active |
| C[C@@H]1O[C@H](O[C@@H]2[C@H](O)C[C@@]3(C)[C@@H](CC[C@]4(C)[C@H]3CC=C3[C@H]5CC(C)(C)CC[C@@]5(C(=O)O[C@H]5O[C@@H](C)[C@@H](O)[C@H](O[C@H]6OC[C@@H](O)[C@@H](O)[C@@H]6O)[C@H]5O[C@@H]5O[C@H](C)[C@H](O)[C@H](O[C@@H]6OC[C@H](O)[C@H](O[C@@H]7O[C@H](C)[C@@H](O)[C@H](O)[C@@H]7O)[C@H]6O)[C@H]5O)[C@@H](O)C[C@@]34C)[C@]2(C)CO)[C@@H](O)[C@H](O[C@H]2OC[C@@H](O)[C@@H](O[C@H]3OC[C@@H](O[C@H]4OC[C@@](O)(CO)[C@@H]4O)[C@@H](O)[C@@H]3O)[C@@H]2O)[C@@H]1O | inactive |
| C[C@@H]1CCCCO[C@@H](CN(C)Cc2ccc(Cl)c(Cl)c2)[C@H](C)CN([C@H](C)CO)C(=O)c2cc(NC(=O)Nc3ccccc3)ccc2O1 | active |
| COc1ccccc1OCCNCC(O)COc1cccc2[nH]c3ccccc3c12 (stereo not drawn) | active |
| C[C@@H]1CN([C@@H](C)CO)C(=O)c2cc(NC(=O)NC3CCCCC3)ccc2O[C@@H]1CN(C)S(C)(=O)=O | inactive |
| CN(Cc1ccc(/C=C/C(=O)Nc2ccc(-c3ccccc3)cc2N)cc1)CC12CC3CC(CC(C3)C1)C2 | active |
| CC(C)NC(=O)Nc1ccc2c(c1)C(=O)N([C@@H](C)CO)C[C@H](C)[C@@H](CN(C)C(=O)Nc1ccc(F)cc1)OCCCC[C@H](C)O2 | inactive |
| C[C@@H]1CCCCO[C@@H](CN(C)S(=O)(=O)c2ccccc2)[C@@H](C)CN([C@H](C)CO)C(=O)c2cc(NC(=O)Nc3ccc(C(F)(F)F)cc3)ccc2O1 | inactive |
| Cn1c(=O)c(=O)n(C)c2cc(S(=O)(=O)N3CCOCC3)ccc21 | inactive |
| C[C@@H]1CCCCO[C@H](CN(C)S(=O)(=O)c2cccs2)[C@H](C)CN([C@H](C)CO)C(=O)c2cc(NC(=O)Nc3ccc(F)cc3)ccc2O1 | active |
| C[C@@H]1CN([C@H](C)CO)C(=O)Cc2cc(NC(=O)NC3CCCCC3)ccc2O[C@H]1CN(C)Cc1ccc(Oc2ccccc2)cc1 | inactive |
| C[C@@H]1CN([C@H](C)CO)C(=O)Cc2cc(NC(=O)Nc3cccc4ccccc34)ccc2O[C@H]1CN(C)C(=O)Nc1ccc(F)cc1 | inactive |
| CNCc1nc(C)no1 | inactive |
| COc1ccc2nc3cc(Cl)ccc3c(Nc3cc(CN4CCCC4)c(O)c(CN4CCCC4)c3)c2n1.O=P(O)(O)O.O=P(O)(O)O.O=P(O)(O)O.O=P(O)(O)O | active |
| C[C@H]1CCCCO[C@H](CN(C)C(=O)NC2CCCCC2)[C@@H](C)CN([C@@H](C)CO)C(=O)c2cc(NC(=O)C3CCCCC3)ccc2O1 | inactive |
| Cc1noc(C)c1S(=O)(=O)N(C)C[C@@H]1Oc2ccc(NS(C)(=O)=O)cc2C(=O)N([C@@H](C)CO)C[C@@H]1C | inactive |
| NCCCCCCNC(=O)[C@H]1C[C@H]2C(=O)N[C@@H](Cc3ccccc3)C(=O)N2[C@H]1c1cccc(OCCO)c1 | inactive |
| CCS(=O)(=O)N1[C@H](CO)[C@H](c2ccccc2)C12CN(C(=O)CN(C)C)C2 | inactive |
| C[C@H]1CN([C@@H](C)CO)C(=O)c2cc(NC(=O)Cc3cn(C)c4ccccc34)ccc2O[C@@H]1CN(C)Cc1ccc(Oc2ccccc2)cc1 | active |
| O=C(C[C@H]1CC[C@@H]2[C@H](COC[C@H](O)CN2S(=O)(=O)c2ccccc2Cl)O1)NCc1ccccc1Cl | inactive |
| COc1ccccc1CN1C(=O)c2ccccc2[C@@]2(Cc3ccccc3N(Cc3ccccc3)C2=O)[C@@H]1c1ccc(CO)cc1 | inactive |
| C[C@@H]1CCCCO[C@H](CN(C)S(=O)(=O)c2ccc(F)cc2)[C@H](C)CN([C@@H](C)CO)C(=O)c2cc(NC(=O)NC3CCCCC3)ccc2O1 | inactive |

| SMILES | cytotoxicity call |
| --- | --- |
| CNC(=N)NCCC[C@@H](N)C(=O)O | inactive |
| C[C@H]1CN([C@@H](C)CO)C(=O)CCCn2cc(nn2)CO[C@@H]1CN(C)C(=O)Nc1cccc2ccccc12 | inactive |
| COc1ccc(S(=O)(=O)N(C)C[C@@H]2OCCCC[C@H](C)Oc3ccc(NC(=O)NC4CCCCC4)cc3C(=O)N([C@H](C)CO)C[C@@H]2C)cc1 | inactive |
| CC(C)NC(=O)N(C)C[C@H]1OCc2cn(nn2)CCCC(=O)N([C@H](C)CO)C[C@@H]1C | inactive |
| NS(=O)(=O)c1ccc(C(=O)O)cc1 [listing 1 of 2 here] | inactive |
| C[C@H](C(=O)O)N1CCCC1=O | inactive |
| C[C@H]1CN([C@@H](C)CO)C(=O)c2cc(NC(=O)Nc3cccc4ccccc34)ccc2O[C@H]1CN(C)Cc1ccccc1 | inactive |
| CO[C@@H]1CN(C)C(=O)c2cc(NC(=O)NC(C)C)ccc2OC[C@H](C)N(Cc2ccc(-c3ccccn3)cc2)C[C@H]1C | inactive |
| C[C@@H]1CN([C@H](C)CO)C(=O)c2cc(NS(=O)(=O)c3cn(C)cn3)ccc2O[C@@H](C)CCCCO[C@@H]1CN(C)C | inactive |
| Cn1cnc(S(=O)(=O)N2C[C@H](O)COC[C@H]3O[C@@H](CC(=O)NCc4cc(F)cc(F)c4)CC[C@@H]32)c1 | inactive |
| COCCOC(=O)N1C(=O)[C@@]2(c3cc(C#Cc4ccc(OC)cc4)ccc31)[C@H](C(=O)N1CCCCCCC1)[C@H]1C(=O)O[C@H](c3ccccc3)[C@H](c3ccccc3)N1[C@@H]2c1ccc(OCCO)cc1 | inactive |
| Cc1cccc(S(=O)(=O)N2C[C@@H](O)COC[C@@H]3O[C@@H](CC(=O)NCCCN4CCOCC4)CC[C@H]32)c1 | inactive |
| O=C(C[C@H]1CC[C@@H]2[C@H](COC[C@H](O)CN2C(=O)Nc2ccc(F)cc2)O1)NCCCN1CCOCC1 | inactive |
| C[C@H](CO)N1C[C@H](C)[C@H](CN(C)Cc2ccccc2)Oc2ccc(NC(=O)Nc3cccc4ccccc34)cc2C1=O | inactive |
| C[C@@H]1CCCCO[C@@H](CN(C)Cc2ccc3c(c2)OCO3)[C@H](C)CN([C@H](C)CO)C(=O)c2cc(NC(=O)Nc3ccc(C(F)(F)F)cc3)ccc2O1 | active |
| C[C@@H]1CCCCO[C@H](CN(C)Cc2ccc(C(F)(F)F)cc2)[C@@H](C)CN([C@H](C)CO)C(=O)c2cc(NC(=O)Nc3ccc4c(c3)OCO4)ccc2O1 | active |
| COc1ccc(S(=O)(=O)Nc2ccc3c(c2)CC(=O)N([C@H](C)CO)C[C@H](C)[C@H](CN(C)Cc2ccc(-c4ccccc4)cc2)O3)cc1 | active |
| Cn1cnnc1Sc1c([N+](=O)[O-])ncn1C | inactive |
| COCCOC(=O)N1C(=O)[C@@]2(c3cc(C#CC4=CCCCC4)ccc31)[C@H](C(=O)N1CCN(c3ncccn3)CC1)[C@H]1C(=O)O[C@H](c3ccccc3)[C@H](c3ccccc3)N1[C@@H]2c1ccc(O)cc1 | inactive |
| COc1ccc(NC(=O)N(C)C[C@@H]2Oc3ccc(NS(=O)(=O)c4cn(C)cn4)cc3CC(=O)N([C@H](C)CO)C[C@H]2C)cc1 | inactive |
| C[C@H]1[C@H]([Si](C)(C)F)[C@@H](CCn2cc([C@H](O)c3ccccc3)nn2)O[C@]12C(=O)N(c1ccccc1)c1ccccc12 | inactive |
| CC(C)N=c1cc2n(-c3ccc(Cl)cc3)c3ccccc3nc-2cc1Nc1ccc(Cl)cc1 | active |
| COc1ccc(CN(C)C[C@H]2Oc3c(NC(=O)Nc4ccc(C(F)(F)F)cc4)cccc3C(=O)N([C@@H](C)CO)C[C@H]2C)cc1 | active |
| C[C@@H]1CN([C@H](C)CO)C(=O)c2cc(NC(=O)Nc3ccc(C(F)(F)F)cc3)ccc2O[C@@H](C)CCCCO[C@@H]1CN(C)Cc1ccc2c(c1)OCO2 | active |
| C[C@H](CO)N1C[C@H](C)[C@H](CN(C)Cc2ccc(Cl)c(Cl)c2)OCCCC[C@H](C)Oc2ccc(NC(=O)c3ccccc3)cc2C1=O | inactive |
| CC(C)NC(=O)N(C)C[C@@H]1Oc2ccc(NC(=O)NC3CCCCC3)cc2C(=O)N([C@H](C)CO)C[C@H]1C | inactive |
